# Measured values: article PMC4053984, “DNA binding specificities of the long zinc-finger recombination protein PRDM9”
# Target: PRDM9Cst (Mus musculus (CAST/EiJ))
# Test: competition EMSA; competition against biotin-labeled 75-bp Hlx1 B6 oligo; 10 mM Tris pH 7.5, 50 mM KCl, 1 mM DTT, 50 ng/ul poly(dI/dC), 0.05% NP-40, crude E. coli extract 3 ul in 20 ul; 1 h with unlabeled competitor, then 4 h with biotin-labeled 75-bp Hlx1; temperature not stated; high values mean tight binding
# Conditions: tags: N-terminal His tag (pBAD/HisB); dsDNA, one strand shown
# Sequence of PRDM9Cst (Mus musculus (CAST/EiJ)) (chain, as listed by the source): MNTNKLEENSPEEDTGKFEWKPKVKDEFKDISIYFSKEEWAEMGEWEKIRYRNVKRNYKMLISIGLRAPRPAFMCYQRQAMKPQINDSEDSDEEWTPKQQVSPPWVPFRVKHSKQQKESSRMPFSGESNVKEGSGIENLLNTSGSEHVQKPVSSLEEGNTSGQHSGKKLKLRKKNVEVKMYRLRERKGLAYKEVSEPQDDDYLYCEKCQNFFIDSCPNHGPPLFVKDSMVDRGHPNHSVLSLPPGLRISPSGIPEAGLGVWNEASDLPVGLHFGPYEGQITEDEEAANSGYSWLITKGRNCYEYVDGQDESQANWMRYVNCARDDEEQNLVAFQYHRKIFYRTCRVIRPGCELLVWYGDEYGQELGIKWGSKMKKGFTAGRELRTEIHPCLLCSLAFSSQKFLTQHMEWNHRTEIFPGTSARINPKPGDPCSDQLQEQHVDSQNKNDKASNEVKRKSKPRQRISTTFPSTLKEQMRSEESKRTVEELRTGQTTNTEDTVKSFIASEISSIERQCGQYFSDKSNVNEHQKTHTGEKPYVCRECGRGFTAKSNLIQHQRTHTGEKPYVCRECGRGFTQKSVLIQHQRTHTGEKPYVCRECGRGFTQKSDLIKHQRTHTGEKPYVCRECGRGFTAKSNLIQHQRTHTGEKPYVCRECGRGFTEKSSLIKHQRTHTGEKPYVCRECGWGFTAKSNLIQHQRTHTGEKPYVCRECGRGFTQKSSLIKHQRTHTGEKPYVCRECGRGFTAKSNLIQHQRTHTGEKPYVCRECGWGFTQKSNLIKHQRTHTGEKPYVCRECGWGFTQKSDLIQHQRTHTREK
row,Sequence,binding signal
1,ATAGTGTGCAGACTTGGACCCTGCCCATTCTTT,"0.09 Bmut (0 = wild type, -1 = scrambled)"
2,ATAGTGTGCAGACTTCGACCCTGCCCTTTCTTT,"-0.2 Bmut (0 = wild type, -1 = scrambled)"
3,ATAGTGTGCAGACTTGGAACCTGCCCTTTCTTT,"-0.1 Bmut (0 = wild type, -1 = scrambled)"
4,ATAGCGTGCAGACTTGGACCCTGCCCTTTCTTT,"-0.5 Bmut (0 = wild type, -1 = scrambled)"
5,ATAGTGTGCAGACTTGGACCCTGCCATTTCTTT,"-0.1 Bmut (0 = wild type, -1 = scrambled)"
6,ATAGTGTGCAGACTTGGACCCTGCCCTTTCTTT,"0 Bmut (0 = wild type, -1 = scrambled)"
7,ATAGTGTGCAGACTTAGACCCTGCCCTTTCTTT,"-0.1 Bmut (0 = wild type, -1 = scrambled)"
8,ATAGTGTGCAGACTTGGACCCTGCCCGTTCTTT,"0.1 Bmut (0 = wild type, -1 = scrambled)"
9,ATAGTGTGCAGACTTGGACCCTGCTCTTTCTTT,"-0.2 Bmut (0 = wild type, -1 = scrambled)"
10,ATAGTGTGCAGACTTGGACCCCGCCCTTTCTTT,"-0.1 Bmut (0 = wild type, -1 = scrambled)"
11,ATAGTGTGCAGACTTGGACCCTGCCCTTACTTT,"-0.1 Bmut (0 = wild type, -1 = scrambled)"
12,ATATTGTGCAGACTTGGACCCTGCCCTTTCTTT,"0.3 Bmut (0 = wild type, -1 = scrambled)"
13,ATCGTGTGCAGACTTGGACCCTGCCCTTTCTTT,"-0.1 Bmut (0 = wild type, -1 = scrambled)"
14,ATAGTCTGCAGACTTGGACCCTGCCCTTTCTTT,"0.1 Bmut (0 = wild type, -1 = scrambled)"
15,ATAGTGTGCAGACTGGGACCCTGCCCTTTCTTT,"-0.3 Bmut (0 = wild type, -1 = scrambled)"
16,ATAGTGTGCAGACTTGGACCCAGCCCTTTCTTT,"0.01 Bmut (0 = wild type, -1 = scrambled)"

row,Sequence,binding signal
1,ATAGTGTGCAGACTTGGACCCTGCCGTTTCTTT,"0.04 Bmut (0 = wild type, -1 = scrambled)"
2,ATAGTGTGCAGACTTGGACCCTGCCCTTTCTTG,"0.09 Bmut (0 = wild type, -1 = scrambled)"
3,ATAGTGTGCAGACTTGGACCCTGCCCCTTCTTT,"0.19 Bmut (0 = wild type, -1 = scrambled)"
4,ATAGTGTGCAGACTTGGACCCTGCCCTTTCTCT,"0.13 Bmut (0 = wild type, -1 = scrambled)"
5,ATAGTGTGCAGACTTGGACCCTCCCCTTTCTTT,"-0.1 Bmut (0 = wild type, -1 = scrambled)"
6,ATAGTGTGCAGACTTGGACCCTGCCCTTGCTTT,"-0 Bmut (0 = wild type, -1 = scrambled)"
7,ATAGTGTGCTGACTTGGACCCTGCCCTTTCTTT,"-0.4 Bmut (0 = wild type, -1 = scrambled)"
8,ATAGTGTGCAGACTTGGACCCTGCCCTTTCTTC,"0.14 Bmut (0 = wild type, -1 = scrambled)"
9,ATAGTGTGCAGACTTGCACCCTGCCCTTTCTTT,"-0.2 Bmut (0 = wild type, -1 = scrambled)"
10,ATAGTGTGCAGAATTGGACCCTGCCCTTTCTTT,"-0.1 Bmut (0 = wild type, -1 = scrambled)"
11,ATAGTGTGCACACTTGGACCCTGCCCTTTCTTT,"-0.2 Bmut (0 = wild type, -1 = scrambled)"
12,ATAGTGTGCAGACTTGGACGCTGCCCTTTCTTT,"-0.1 Bmut (0 = wild type, -1 = scrambled)"
13,ATAGTGTGCAGACTTGGAGCCTGCCCTTTCTTT,"-0.5 Bmut (0 = wild type, -1 = scrambled)"
14,ATAGTGTGCAGACGTGGACCCTGCCCTTTCTTT,"-0.4 Bmut (0 = wild type, -1 = scrambled)"
15,ATAGTGTGCAGACTTGGACCCTGACCTTTCTTT,"-0.3 Bmut (0 = wild type, -1 = scrambled)"
